Results from PubChem BioAssay (Tox21).
Where “and” joins values, the source holds several entries; their conditions need not be identical. Identical values can stand only once. Inconclusive results are not listed. Calls of active or inactive are those of the source. Unless noted, calls come from the whole dose curve; as a rule, active = well fitted curve in the direction sought with a large enough effect in the repeat runs; inconclusive = weak or mixed curves; inactive = no such curve, though single readings can be large; an effect the other way counts as inactive or inconclusive.

Legend:
[1] = qHTS assay to identify small molecule antagonists of the thyroid receptor (TR) signaling pathway (AID 743065); note: nearly all actives have a fitted effect of over 55% in size; note: potency is the fitted concentration of half-maximal effect
Method in brief: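 Antagonism measured as loss of luciferase signal in GH3 cells stably carrying a TRE-luciferase reporter, co-treated with compound and T3 (1 nM final) for 23.5 h at 37 C. Viability was read in the same well by CellTiter-Fluor.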

[2] = test system: thyroid hormone receptor (rat, GH3 cells); assay: qHTS assay to identify small molecule agonists of the thyroid receptor (TR) signaling pathway (AID 743066; calls by dose curve)
[3] = target: Estrogen receptor (Homo sapiens) (UniProt P03372); assay: qHTS assay to identify small molecule antagonists of the estrogen receptor alpha (ER-alpha) signaling pathway (AID 743069; active = well fitted curve in the direction sought with a large enough effect in the signal ratio in the repeat runs, not every such curve was filed as active; the % refers to the signal ratio)
Method in brief: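 Compound effects are measured against 17beta-estradiol stimulation in HEK293 cells with a UAS-controlled beta-lactamase reporter for ER-alpha. Exposure lasts 18 hr at 37C; LiveBLAzer B/G FRET substrate follows for 2 hr at room temperature.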

[4] = qHTS assay to identify small molecule antagonists of the estrogen receptor alpha (ER-alpha) signaling pathway - cell viability counter screen (AID 743074; calls by dose curve;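 note: HEK293 cells carrying ER-alpha-UAS-bla reporter stimulated with 17beta-estradiol; nearly all actives have a fitted effect of over 45% in size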)
[5] = target: Estrogen receptor (Homo sapiens) (UniProt P03372); assay: qHTS assay to identify small molecule agonists of the estrogen receptor alpha (ER-alpha) signaling pathway (AID 743075; calls by dose curve)
[6] = target: Estrogen receptor (Homo sapiens) (UniProt P03372); assay: qHTS assay to identify small molecule agonists of the estrogen receptor alpha (ER-alpha) signaling pathway using the BG1 cell line (AID 743079); note: nearly all actives have a fitted effect of over 20% in size; note: potency is the fitted concentration of half-maximal effect
[7] = qHTS assay to identify small molecule antagonists of the estrogen receptor alpha (ER-alpha) signaling pathway using the BG1 cell line (AID 743080; calls by dose curve;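 note: BG1 cells stimulated with 17beta-estradiol alongside compound; series mostly up to about 70 µM; nearly all actives have a fitted effect of over 25% in size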)
Method in brief: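 BG1-Luc-4E2 cells (endogenous full-length ER-alpha, stable 4×ERE-luciferase) were starved 5 days in phenol-red-free medium with 10% charcoal-stripped FBS, plated 24 h, then given compound plus 17beta-estradiol for 21.5 h at 37 C; ONE-Glo luminescence read after 30 min.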

[8] = qHTS assay to identify small molecule antagonists of the estrogen receptor alpha (ER-alpha) signaling pathway using the BG1 cell line - cell viability counter screen (AID 743081);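 note: compound given together with 17beta-estradiol as the ER stimulus; nearly all actives have a fitted effect of over 45% in size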; note: potency is the fitted concentration of half-maximal effect
Aromatase (Homo sapiens) = Aromatase (Homo sapiens) (UniProt P11511); assay: qHTS assay to identify aromatase inhibitors (AID 743083); note: nearly all actives have a fitted effect of over 55% in size; note: potency is the fitted concentration of half-maximal effect
[9] = qHTS assay to identify small molecule antagonists of the thyroid receptor (TR) signaling pathway - cell viability counter screen (AID 743064); note: nearly all actives have a fitted effect of over 50% in size; note: potency is the fitted concentration of half-maximal effect
Method in brief: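 Viability of T3-stimulated (1 nM final) GH3.TRE-Luc cells is measured by CellTiter-Fluor fluorescence after 23.5 h compound exposure at 37 °C plus 30 min reagent incubation.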

Measured: Potency

Chain of Estrogen receptor (Homo sapiens) (P03372 whole entry, looked up): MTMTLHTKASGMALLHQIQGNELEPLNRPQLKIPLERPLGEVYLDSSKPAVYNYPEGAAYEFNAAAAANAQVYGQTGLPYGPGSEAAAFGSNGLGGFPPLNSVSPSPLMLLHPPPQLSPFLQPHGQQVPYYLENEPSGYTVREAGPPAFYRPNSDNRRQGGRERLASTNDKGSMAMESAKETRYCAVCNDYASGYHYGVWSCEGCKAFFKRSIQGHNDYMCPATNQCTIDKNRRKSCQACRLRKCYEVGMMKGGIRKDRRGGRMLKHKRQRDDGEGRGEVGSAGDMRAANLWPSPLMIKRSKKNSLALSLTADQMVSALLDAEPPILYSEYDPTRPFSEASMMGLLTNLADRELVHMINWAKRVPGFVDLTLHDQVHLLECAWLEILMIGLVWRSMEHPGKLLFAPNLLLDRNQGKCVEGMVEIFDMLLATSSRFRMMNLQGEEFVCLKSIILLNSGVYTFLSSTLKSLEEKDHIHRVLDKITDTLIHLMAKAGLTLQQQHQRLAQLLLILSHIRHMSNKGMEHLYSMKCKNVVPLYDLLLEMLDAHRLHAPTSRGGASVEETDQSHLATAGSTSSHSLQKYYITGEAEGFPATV
Chain of Aromatase (Homo sapiens) (P11511 whole entry, looked up): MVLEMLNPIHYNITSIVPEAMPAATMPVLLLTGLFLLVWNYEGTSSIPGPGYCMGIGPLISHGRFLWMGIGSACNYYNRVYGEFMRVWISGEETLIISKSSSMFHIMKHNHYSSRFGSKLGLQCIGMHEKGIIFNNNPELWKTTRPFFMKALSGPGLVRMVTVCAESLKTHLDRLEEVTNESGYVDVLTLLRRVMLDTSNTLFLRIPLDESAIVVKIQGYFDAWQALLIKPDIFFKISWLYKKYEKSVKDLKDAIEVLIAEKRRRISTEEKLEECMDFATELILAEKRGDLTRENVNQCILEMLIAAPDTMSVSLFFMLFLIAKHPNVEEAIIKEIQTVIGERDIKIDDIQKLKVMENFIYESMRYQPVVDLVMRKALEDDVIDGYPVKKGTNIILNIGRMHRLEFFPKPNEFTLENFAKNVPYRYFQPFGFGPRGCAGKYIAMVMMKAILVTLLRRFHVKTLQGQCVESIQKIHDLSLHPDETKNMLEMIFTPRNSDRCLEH

Cc1[nH]c(C)c(Cl)c(=O)c1Cl
inactive: [1] | [2] | [3] | [4] | [5] | [6] | [7] | [8] | Aromatase (Homo sapiens)

CC(=O)c1ccc2c(c1)N(CCCN(C)C)c1ccccc1S2
active: [9] 10.1 µM
inactive: [3] | [4] | [5] | [6] | [7] | [8]

CCN(CC)CCOC(=O)C(Cc1cccc2ccccc12)CC1CCCO1 (configuration not stated)
inactive: [9] | [4] | [8] | Aromatase (Homo sapiens)

C[Si](C)(CCCN)O[Si](C)(C)CCCN
inactive: [9] | [3] | [4] | [5] | [6] | [7] | Aromatase (Homo sapiens)

O=C(O)C(S)C(S)C(=O)O (configuration not stated)
inactive: [2] | [4] | [8] | Aromatase (Homo sapiens)
active: [9] 26.6 µM

C=CC1CC2C=CC1C2 (configuration not stated)
inactive: [1] | [2] | [3] | [4] | [5] | [6] | [7] | [8] | Aromatase (Homo sapiens)

C#C[C@]1(O)CC[C@H]2[C@@H]3CCc4cc(OC5CCCC5)ccc4[C@H]3CC[C@@]21C
active: [9] 18.8 µM
inactive: [4] | [8] | Aromatase (Homo sapiens)

CNCCCCOc1ccccc1Cc1ccccc1
inactive: [4] | [5] | [6] | [7] | [8]
active: [1] 11.9 µM

COCC(C)OC(C)=O (configuration not stated)
inactive: [1] | [2] | [3] | [4] | [8] | Aromatase (Homo sapiens)

COc1cc(Cl)ccc1Oc1ccc(Cl)cc1Cl
active: [1] 52.9 µM
inactive: [2] | [4] | [5] | [6] | [8] | Aromatase (Homo sapiens)

CCCCCCCC/C=C\CCCCCCCC(=O)OCC
inactive: [1] | [2] | [4] | [8] | Aromatase (Homo sapiens)

CC(C)OC(=O)C(C)N(C(=O)c1ccccc1)c1ccc(F)c(Cl)c1 (configuration not stated)
active: [1] 61.1 µM
inactive: [2] | [4] | [8] | Aromatase (Homo sapiens)

CN(C)CCN(Cc1ccc(Cl)cc1)c1ccccn1
active: [1] 10.1 µM
inactive: [2] | [4] | [8] | Aromatase (Homo sapiens)

O=[N+]([O-])c1cccc(S(=O)(=O)O)c1
inactive: [1] | [2] | [4] | [8] | Aromatase (Homo sapiens)

Nc1ccc(N)c2c1C(=O)c1ccccc1C2=O
inactive: [2] | [4]
active: [1] 24.3 µM | [8] 24.3 µM

O=[N+]([O-])c1ccc(NCCO)c(OCCO)c1
inactive: [1] | [2]
active: [8] 68.7 µM | Aromatase (Homo sapiens) 17.2 µM

NCC(=O)O
inactive: [1] | [2] | [3] | [5] | [6] | [7] | [8] | Aromatase (Homo sapiens)

Cc1c(N)cccc1[N+](=O)[O-]
inactive: [1] | [2] | [3] | [4] | [5] | [7] | [8]

CC(C)(C)Cl
active: [6] 64.4 µM
inactive: [1] | [2] | [3] | [5] | [8] | Aromatase (Homo sapiens)

Cc1cccc(C)c1NC(=O)CN(CC(=O)O)CC(=O)O
inactive: [1] | [2] | [4] | [8] | Aromatase (Homo sapiens)

C=CCOC(=O)CCC1CCCCC1
inactive: [1] | [2] | [4] | [8] | Aromatase (Homo sapiens)

CC(C)C[C@H]1C(=O)N2CCC[C@H]2[C@]2(O)O[C@](NC(=O)[C@@H]3C=C4c5cccc6[nH]c(Br)c(c56)C[C@H]4N(C)C3)(C(C)C)C(=O)N12
inactive: [2] | [4] | [8]
active: [1] 13.3 µM and 16.4 µM

CN(C)c1ccc(CCO)cc1
inactive: [1] | [2] | [3] | [4] | [5] | [6] | [8] | Aromatase (Homo sapiens)

O=C(O)c1ccccc1Cl
inactive: [1] | [2] | [4] | [8] | Aromatase (Homo sapiens)

CCCCCCCCCCCCCCOS(=O)(=O)O
inactive: [2] | [3] | [4] | [5] | [6] | [8] | Aromatase (Homo sapiens)
active: [1] 48.6 µM

S=C([S-])NCCNC(=S)[S-].[Mn+2]
inactive: [1] | [2] | Aromatase (Homo sapiens)
